# Tests used:
# [1] = target: Tyrosine-protein kinase CSK (Homo sapiens) (UniProt P41240); conditions: at 1 µM;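 further: each value is an averaged inhibition reading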
# [2] = target: T1, Discoidin domain-containing receptor 2 (Homo sapiens) (UniProt Q16832); conditions: at 0.1 µM
# T1 sequence (whole entry): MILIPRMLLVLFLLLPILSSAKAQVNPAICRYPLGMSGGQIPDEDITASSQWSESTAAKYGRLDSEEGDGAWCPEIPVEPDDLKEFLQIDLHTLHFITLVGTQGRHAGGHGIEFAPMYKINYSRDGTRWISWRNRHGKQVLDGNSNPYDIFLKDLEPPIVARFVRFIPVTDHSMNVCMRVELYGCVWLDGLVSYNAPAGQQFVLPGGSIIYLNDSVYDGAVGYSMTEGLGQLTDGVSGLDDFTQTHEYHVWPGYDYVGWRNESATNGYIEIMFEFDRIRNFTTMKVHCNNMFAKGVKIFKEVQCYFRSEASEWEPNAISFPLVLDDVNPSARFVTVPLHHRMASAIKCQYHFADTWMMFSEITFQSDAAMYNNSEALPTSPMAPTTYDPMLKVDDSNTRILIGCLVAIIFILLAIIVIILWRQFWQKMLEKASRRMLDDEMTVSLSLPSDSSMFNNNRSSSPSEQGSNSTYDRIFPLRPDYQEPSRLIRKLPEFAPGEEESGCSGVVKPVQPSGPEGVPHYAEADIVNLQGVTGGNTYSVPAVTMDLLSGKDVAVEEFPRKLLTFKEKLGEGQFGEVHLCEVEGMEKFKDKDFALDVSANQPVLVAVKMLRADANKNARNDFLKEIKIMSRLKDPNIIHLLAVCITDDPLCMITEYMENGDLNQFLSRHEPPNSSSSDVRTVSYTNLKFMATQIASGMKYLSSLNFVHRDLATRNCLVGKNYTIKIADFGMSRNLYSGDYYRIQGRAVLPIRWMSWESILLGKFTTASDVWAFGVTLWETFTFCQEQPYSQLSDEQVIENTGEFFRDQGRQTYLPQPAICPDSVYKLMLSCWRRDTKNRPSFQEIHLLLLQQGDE
# [3] = target: T1, Discoidin domain-containing receptor 2 (Homo sapiens); conditions: at 1 µM
# [4] = target: Epidermal growth factor receptor (Homo sapiens) (UniProt P00533); conditions: at 0.1 µM
# Sequence of Epidermal growth factor receptor (Homo sapiens) (P00533 whole entry): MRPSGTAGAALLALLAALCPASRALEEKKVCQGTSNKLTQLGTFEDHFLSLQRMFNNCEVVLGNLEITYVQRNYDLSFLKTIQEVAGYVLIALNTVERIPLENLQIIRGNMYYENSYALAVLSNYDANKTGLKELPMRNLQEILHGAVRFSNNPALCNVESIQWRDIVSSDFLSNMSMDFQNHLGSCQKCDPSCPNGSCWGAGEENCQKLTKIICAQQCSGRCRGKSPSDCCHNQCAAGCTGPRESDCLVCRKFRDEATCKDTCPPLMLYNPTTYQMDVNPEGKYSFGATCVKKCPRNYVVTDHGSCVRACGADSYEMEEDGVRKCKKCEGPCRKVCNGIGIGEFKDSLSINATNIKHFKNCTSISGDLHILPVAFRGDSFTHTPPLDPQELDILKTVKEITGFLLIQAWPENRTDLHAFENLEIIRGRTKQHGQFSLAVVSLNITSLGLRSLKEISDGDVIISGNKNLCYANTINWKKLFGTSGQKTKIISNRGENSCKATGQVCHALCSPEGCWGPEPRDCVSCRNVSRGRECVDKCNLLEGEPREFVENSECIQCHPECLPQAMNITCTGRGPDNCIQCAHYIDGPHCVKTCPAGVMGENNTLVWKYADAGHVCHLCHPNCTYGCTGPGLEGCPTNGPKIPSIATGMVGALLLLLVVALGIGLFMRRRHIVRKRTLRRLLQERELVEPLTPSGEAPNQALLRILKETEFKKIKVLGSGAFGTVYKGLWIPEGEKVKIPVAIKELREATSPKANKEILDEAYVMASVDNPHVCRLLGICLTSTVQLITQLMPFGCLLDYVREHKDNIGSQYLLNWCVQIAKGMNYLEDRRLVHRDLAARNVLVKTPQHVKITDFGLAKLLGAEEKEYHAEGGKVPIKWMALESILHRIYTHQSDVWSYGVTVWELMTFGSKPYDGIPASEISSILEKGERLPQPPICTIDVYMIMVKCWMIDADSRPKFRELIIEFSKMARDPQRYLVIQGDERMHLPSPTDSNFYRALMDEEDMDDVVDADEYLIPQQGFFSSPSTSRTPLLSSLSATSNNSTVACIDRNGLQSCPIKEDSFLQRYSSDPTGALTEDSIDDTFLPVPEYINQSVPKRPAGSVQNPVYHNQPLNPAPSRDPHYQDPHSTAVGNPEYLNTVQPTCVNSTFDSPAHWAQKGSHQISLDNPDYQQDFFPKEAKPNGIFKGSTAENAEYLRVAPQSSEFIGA
# [5] = target: Epidermal growth factor receptor (Homo sapiens) (UniProt P00533); conditions: at 1 µM
# [6] = tested on: Epidermal growth factor receptor (Homo sapiens), P00533 [L858R]; conditions: at 0.1 µM
# Sequence of Epidermal growth factor receptor (Homo sapiens), P00533 [L858R] (P00533 whole entry L858R): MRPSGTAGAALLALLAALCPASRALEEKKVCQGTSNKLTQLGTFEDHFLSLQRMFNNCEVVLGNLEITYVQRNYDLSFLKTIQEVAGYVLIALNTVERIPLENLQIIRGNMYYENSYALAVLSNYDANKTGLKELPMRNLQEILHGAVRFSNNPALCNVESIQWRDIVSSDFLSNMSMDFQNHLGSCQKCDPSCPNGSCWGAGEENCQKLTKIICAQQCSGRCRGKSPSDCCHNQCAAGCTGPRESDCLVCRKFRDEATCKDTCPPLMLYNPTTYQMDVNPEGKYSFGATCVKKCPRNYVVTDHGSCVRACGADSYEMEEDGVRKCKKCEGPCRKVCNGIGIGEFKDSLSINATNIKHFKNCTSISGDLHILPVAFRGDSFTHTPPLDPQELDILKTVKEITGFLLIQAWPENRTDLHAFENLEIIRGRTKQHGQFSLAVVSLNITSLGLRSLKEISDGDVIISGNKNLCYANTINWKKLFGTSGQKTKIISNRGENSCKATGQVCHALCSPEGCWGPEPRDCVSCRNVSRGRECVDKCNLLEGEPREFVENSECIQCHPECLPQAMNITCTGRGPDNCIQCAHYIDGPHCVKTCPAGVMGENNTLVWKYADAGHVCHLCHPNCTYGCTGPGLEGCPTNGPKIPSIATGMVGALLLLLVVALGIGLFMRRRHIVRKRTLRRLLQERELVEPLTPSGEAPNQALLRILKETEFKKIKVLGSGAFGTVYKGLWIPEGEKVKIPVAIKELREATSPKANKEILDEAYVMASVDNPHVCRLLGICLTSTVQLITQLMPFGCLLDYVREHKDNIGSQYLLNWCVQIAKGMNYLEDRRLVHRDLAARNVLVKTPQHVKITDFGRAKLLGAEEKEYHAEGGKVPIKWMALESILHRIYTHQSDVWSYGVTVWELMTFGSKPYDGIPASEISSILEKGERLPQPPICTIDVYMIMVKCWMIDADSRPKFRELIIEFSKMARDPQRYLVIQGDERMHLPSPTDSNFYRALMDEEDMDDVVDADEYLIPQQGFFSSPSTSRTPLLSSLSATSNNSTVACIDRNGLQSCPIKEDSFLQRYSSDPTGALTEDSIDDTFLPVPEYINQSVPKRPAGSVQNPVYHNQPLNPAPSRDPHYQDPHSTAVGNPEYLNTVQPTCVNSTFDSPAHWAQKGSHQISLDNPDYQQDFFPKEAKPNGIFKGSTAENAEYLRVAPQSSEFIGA
# [7] = tested on: Epidermal growth factor receptor (Homo sapiens), P00533 [L858R]; conditions: at 1 µM
# [8] = tested on: Epidermal growth factor receptor (Homo sapiens), P00533 [L861Q]; conditions: at 0.1 µM
# [9] = tested on: Epidermal growth factor receptor (Homo sapiens), P00533 [L861Q]; conditions: at 1 µM
# [10] = tested on: Epidermal growth factor receptor (Homo sapiens), P00533 [T790M]; conditions: at 0.1 µM
# [11] = tested on: Epidermal growth factor receptor (Homo sapiens), P00533 [T790M]; conditions: at 1 µM
# [12] = tested on: Epidermal growth factor receptor (Homo sapiens), P00533 [L858R,T790M]; conditions: at 0.1 µM
# [13] = tested on: Epidermal growth factor receptor (Homo sapiens), P00533 [L858R,T790M]; conditions: at 1 µM
# [14] = target: Ephrin type-A receptor 2 (Homo sapiens) (UniProt P29317); conditions: at 0.1 µM
# Sequence of Ephrin type-A receptor 2 (Homo sapiens) (P29317 whole entry): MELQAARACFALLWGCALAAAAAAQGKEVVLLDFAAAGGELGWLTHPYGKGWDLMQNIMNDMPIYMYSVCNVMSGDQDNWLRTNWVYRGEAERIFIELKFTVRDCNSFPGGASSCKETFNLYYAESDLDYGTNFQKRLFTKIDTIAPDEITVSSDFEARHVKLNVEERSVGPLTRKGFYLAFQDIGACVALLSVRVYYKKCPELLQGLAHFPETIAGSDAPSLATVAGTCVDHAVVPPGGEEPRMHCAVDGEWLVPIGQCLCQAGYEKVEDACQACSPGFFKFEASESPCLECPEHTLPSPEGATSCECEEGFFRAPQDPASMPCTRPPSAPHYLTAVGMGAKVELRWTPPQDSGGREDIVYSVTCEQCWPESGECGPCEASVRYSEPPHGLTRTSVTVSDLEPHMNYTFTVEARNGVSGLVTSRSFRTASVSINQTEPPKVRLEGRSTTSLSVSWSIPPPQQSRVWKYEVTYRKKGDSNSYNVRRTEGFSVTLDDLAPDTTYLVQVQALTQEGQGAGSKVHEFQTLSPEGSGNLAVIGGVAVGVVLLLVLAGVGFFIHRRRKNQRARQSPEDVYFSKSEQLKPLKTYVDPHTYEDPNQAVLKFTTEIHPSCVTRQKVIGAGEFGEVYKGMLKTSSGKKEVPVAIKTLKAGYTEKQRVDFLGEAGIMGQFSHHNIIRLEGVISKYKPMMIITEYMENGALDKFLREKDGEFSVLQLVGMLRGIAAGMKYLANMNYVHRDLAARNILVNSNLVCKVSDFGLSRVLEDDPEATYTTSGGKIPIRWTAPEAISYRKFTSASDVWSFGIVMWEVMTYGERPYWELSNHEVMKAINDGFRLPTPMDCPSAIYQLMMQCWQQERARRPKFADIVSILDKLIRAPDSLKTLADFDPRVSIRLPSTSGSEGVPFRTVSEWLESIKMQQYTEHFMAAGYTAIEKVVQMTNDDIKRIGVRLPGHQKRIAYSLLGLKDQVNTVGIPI
# [15] = target: Ephrin type-A receptor 2 (Homo sapiens) (UniProt P29317); conditions: at 1 µM
# [16] = target: T2, Ephrin type-A receptor 3 (Homo sapiens) (UniProt P29320); conditions: at 0.1 µM
# T2 sequence (whole entry): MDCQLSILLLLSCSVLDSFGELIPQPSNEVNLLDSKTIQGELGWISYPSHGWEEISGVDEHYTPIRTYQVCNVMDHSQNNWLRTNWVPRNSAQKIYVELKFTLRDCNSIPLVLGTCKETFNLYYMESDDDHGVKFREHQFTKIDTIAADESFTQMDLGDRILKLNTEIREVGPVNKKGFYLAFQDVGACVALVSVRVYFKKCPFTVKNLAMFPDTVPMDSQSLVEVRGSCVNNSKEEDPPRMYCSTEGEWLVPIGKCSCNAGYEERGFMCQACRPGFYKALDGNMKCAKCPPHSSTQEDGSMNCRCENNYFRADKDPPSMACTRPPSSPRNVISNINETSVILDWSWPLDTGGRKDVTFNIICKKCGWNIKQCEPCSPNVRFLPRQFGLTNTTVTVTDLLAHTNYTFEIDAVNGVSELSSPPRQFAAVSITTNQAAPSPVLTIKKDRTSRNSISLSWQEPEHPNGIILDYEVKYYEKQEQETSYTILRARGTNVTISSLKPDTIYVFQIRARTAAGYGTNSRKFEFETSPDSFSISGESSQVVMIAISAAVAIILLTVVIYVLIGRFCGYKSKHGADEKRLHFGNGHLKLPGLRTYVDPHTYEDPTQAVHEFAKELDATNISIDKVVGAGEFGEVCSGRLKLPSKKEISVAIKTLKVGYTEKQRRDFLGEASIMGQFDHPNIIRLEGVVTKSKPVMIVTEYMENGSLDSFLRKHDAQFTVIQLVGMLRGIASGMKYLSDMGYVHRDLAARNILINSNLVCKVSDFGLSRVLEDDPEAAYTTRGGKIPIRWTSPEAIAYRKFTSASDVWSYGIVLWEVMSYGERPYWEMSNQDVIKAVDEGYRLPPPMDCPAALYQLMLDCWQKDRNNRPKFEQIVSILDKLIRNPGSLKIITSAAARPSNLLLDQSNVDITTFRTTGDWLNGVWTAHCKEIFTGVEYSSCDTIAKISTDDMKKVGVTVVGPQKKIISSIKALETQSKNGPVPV
# [17] = target: T2, Ephrin type-A receptor 3 (Homo sapiens); conditions: at 1 µM
# [18] = target: Ephrin type-A receptor 4 (Homo sapiens) (UniProt P54764); conditions: at 0.1 µM
# Sequence of Ephrin type-A receptor 4 (Homo sapiens) (P54764 whole entry): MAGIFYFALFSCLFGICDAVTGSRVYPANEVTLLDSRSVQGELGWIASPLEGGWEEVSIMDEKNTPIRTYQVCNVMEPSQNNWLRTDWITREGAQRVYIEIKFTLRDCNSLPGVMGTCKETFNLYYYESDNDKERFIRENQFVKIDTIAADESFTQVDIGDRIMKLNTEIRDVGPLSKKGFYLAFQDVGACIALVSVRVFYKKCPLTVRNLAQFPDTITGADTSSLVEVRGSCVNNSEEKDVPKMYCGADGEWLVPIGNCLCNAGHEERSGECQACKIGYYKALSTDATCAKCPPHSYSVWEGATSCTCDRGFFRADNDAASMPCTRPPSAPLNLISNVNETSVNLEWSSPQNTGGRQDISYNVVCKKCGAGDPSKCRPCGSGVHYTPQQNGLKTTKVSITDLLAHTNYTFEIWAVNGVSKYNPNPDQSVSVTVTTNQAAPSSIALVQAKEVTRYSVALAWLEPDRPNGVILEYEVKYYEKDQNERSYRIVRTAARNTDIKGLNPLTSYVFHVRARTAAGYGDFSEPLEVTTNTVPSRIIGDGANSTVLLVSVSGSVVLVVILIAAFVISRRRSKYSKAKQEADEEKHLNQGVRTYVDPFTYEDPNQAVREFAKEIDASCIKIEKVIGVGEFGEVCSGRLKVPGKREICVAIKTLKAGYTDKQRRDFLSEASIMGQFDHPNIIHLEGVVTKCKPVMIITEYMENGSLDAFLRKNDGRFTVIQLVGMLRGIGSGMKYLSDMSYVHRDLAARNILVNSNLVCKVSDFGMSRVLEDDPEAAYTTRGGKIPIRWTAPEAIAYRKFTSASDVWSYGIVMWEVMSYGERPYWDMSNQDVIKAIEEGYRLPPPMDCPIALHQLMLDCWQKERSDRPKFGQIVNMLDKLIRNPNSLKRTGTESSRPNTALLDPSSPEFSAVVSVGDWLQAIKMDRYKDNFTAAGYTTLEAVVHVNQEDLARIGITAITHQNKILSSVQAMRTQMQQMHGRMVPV
# [19] = target: Ephrin type-A receptor 4 (Homo sapiens) (UniProt P54764); conditions: at 1 µM
# [20] = target: T3, Ephrin type-B receptor 2 (Homo sapiens) (UniProt P29323); conditions: at 0.1 µM;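 further: reported as mean inhibition of EPHB2, from the GSK PKIS dataset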
# T3 sequence (whole entry): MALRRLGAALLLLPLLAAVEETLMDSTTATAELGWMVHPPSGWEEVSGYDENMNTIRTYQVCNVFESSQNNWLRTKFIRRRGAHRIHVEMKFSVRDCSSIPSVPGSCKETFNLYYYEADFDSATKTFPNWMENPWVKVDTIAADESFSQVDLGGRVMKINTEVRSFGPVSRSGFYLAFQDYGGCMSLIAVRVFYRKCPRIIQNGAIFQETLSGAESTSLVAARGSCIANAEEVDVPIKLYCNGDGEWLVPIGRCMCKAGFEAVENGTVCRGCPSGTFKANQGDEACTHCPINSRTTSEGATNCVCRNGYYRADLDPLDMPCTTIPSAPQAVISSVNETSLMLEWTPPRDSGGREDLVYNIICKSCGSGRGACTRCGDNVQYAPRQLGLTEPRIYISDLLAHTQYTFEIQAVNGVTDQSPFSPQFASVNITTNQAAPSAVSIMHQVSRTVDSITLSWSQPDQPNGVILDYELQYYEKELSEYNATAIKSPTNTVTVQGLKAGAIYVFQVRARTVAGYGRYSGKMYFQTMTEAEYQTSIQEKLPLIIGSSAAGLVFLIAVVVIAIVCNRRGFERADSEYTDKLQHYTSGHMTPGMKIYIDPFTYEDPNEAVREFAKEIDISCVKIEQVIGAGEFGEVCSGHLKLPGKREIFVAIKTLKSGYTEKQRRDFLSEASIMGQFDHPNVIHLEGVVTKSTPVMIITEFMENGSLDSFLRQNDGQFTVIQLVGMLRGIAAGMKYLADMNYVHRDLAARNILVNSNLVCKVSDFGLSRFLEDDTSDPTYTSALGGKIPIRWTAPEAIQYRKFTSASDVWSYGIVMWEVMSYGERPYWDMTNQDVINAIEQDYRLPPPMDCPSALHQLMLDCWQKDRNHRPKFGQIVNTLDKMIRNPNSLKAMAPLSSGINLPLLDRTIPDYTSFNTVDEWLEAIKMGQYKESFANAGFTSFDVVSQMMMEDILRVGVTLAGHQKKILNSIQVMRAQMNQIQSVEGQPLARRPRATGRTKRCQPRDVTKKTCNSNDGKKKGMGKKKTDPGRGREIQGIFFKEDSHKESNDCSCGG
# Sequence of Tyrosine-protein kinase CSK (Homo sapiens) (P41240 2-450 limits assumed): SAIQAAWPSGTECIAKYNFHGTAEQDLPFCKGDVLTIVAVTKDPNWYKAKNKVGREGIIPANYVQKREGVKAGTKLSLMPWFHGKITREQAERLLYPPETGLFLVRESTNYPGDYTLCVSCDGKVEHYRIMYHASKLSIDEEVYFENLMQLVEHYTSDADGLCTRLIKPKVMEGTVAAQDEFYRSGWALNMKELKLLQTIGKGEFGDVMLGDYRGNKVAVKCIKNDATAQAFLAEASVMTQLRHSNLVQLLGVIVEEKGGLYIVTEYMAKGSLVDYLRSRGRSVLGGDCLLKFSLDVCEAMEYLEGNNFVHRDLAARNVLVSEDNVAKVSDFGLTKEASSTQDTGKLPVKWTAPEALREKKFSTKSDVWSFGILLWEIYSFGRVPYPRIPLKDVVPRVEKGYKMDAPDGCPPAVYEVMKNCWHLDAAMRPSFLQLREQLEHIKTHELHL
Structure (SMILES),inhibition [1] [%],inhibition [2] [%],inhibition [3] [%],inhibition [4] [%],inhibition [5] [%],inhibition [6] [%],inhibition [7] [%],inhibition [8] [%],inhibition [9] [%],inhibition [10] [%],inhibition [11] [%],inhibition [12] [%],inhibition [13] [%],inhibition [14] [%],inhibition [15] [%],inhibition [16] [%],inhibition [17] [%],inhibition [18] [%],inhibition [19] [%],inhibition [20] [%]
Cc1ccc(NC(=O)c2ccoc2)cc1-c1ccc(C(=O)NCC2CC2)cc1,0.18,1.48,2.43,3.14,6.36,3.23,1,0.74,0.37,1.63,0.9,2.36,1.46,0.92,-0.44,1.99,2.02,5.05,6.13,2.46
CCc1ccc(Oc2nccc(-c3c(-c4ccc(F)cc4)ncn3C3CCNCC3)n2)cc1,10.3,1.91,3.52,2.21,7.66,3.05,15.9,1.97,5.92,0.57,4.64,0.15,8.07,0.72,-0.17,4.68,4.67,9.41,10.6,4.76
COc1cc(C)c(N(C)C(=O)CN(C)C)cc1Nc1nc(Nc2cccc(F)c2C(N)=O)c2cc[nH]c2n1,-1.53,0.29,0.56,-4.88,-1.47,-1.11,1.56,1.84,-2.41,0.93,1.09,-0.19,1.92,-2.68,-4.61,-1.1,-3.2,3.77,-1.31,2.81
C#Cc1cccc(Nc2ncnc3ccc(OCCCCNCCS(C)(=O)=O)cc23)c1,8.24,4.72,9.88,75.9,85.4,96.8,97.7,91.7,97.6,3.8,14.6,3.12,22.8,-2.77,-2.32,1.3,5.15,12.3,15.3,10.3
COc1cc2ncn(-c3cc(OCCc4ccccc4)c(C(N)=O)s3)c2cc1OC,2.94,0.75,2.48,7.08,7.65,2.45,9.43,0.8,0.3,0.19,0.49,0.55,4.9,1.97,0.66,3.06,4.07,4.63,3.61,3.87
C[C@@H](Oc1cc(-n2cnc3ccc(OC4CCN(C)CC4)cc32)sc1C(N)=O)c1ccccc1Cl,5.07,1.72,4.56,0.49,3.58,1.45,3.56,2.71,4.46,0.91,1.48,1.1,6.15,-2.62,-3.66,-0.17,-0.53,7.06,9.83,7.8
Cc1ccc(C(=O)NC(C)C)cc1-c1ccc(C(=O)NCC2CC2)cc1,–,-0.36,0.09,0.3,1.34,-1.62,-1.21,-0.86,-2.64,-0.77,-3.61,-2.78,-0.98,-1.78,-2.07,-7.27,-6.99,-6.17,-6.72,-9.67
COC(=O)Nc1nc2ccc(Sc3ccc(NC(=O)Nc4cc(C(F)(F)F)ccc4F)cc3)cc2[nH]1,7.52,56.3,83.5,-0.94,2.67,-0.44,2.71,2.04,0.54,0.63,0.47,4.21,1.97,25.8,89.6,9.91,34.5,49.5,81.6,43.4
COc1cc2ncn(-c3cc(OCc4ccccc4C(F)(F)F)c(C(C)=O)s3)c2cc1OC,3.13,3.54,5.22,-0.8,1.81,-2.47,3.36,1.73,0.09,2.46,0.97,-1.84,0.68,1.98,2.23,1.78,4.66,5.55,10.6,5.43
Fc1ccc(-c2nc3n(c2-c2ccncc2)CCS3)cc1,4.61,2.36,4.83,0.92,3.39,5.61,14.5,2.5,1.57,1.65,0.86,1.02,1.42,-3.82,-3.6,-0.22,-0.79,6.24,3.74,3.72
COc1cc2ncn(-c3cc(OCc4cccs4)c(C(N)=O)s3)c2cc1OC,9.5,3.95,4.63,-1.17,1.76,4.34,18.5,2.87,7.86,1.54,5.88,-0.25,5.43,-1.31,-1.86,-2.47,0.85,8.34,19.3,7.38
Cc1ccc(C(=O)NC2CCC2)cc1-c1ccc(C(=O)NCC2CC2)cc1,0.62,0.33,1.1,10.4,7.15,3.77,4.05,4.21,4.15,1.73,-0.05,0.49,1.53,0.5,0.07,2.96,4.24,4.02,0.68,6.98
CCS(=O)(=O)c1ccc(OC)c(Nc2ncc(-c3cccc(-c4ccccc4F)c3)o2)c1,4.82,4.99,30.8,4.07,23.3,14.1,62.1,4.78,24.4,-1.94,0.84,3.32,5.25,-1.44,-0.56,-1.38,4.18,2.37,2.94,5.91
NS(=O)(=O)c1ccc(Nc2cc(-c3ccc(O)c(F)c3)n[nH]2)cc1,-6.35,-0.38,18.8,0.49,3.68,-2.81,-2,-1.84,0.29,-1.07,-0.95,-2.9,-4.28,-1.33,-1.33,-4.5,-0.8,-6.46,-5.56,-3.09
O=C(Nc1n[nH]c2nc(-c3ccc(O)cc3)c(Br)cc12)C1CC1,10.9,2.17,4.12,5.76,6.97,5.48,9.71,6.22,7.61,4.95,5.37,6.72,8.16,4.79,24.2,8.45,14,15.2,39.2,11.9

# From ChEMBL document CHEMBL1961873, “Compounds: GSK PKIS; Assays: Nanosyn kinase panel” (2012)
